From PubChem
VP16 counter: Gal4-VP16 reporter inhibition counter-screen. Drosophila S2 Gal4-VP16 UAS-luciferase, luminescence, 20 h. Potency, µM (series often up to 53.6 µM), actives largely listed as inhibitors. actives 3.5% (n = 310,000);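 note: Gal4-VP16 expression switched on by copper sulfate through the metallothionein promoter; nearly all actives have a fitted effect of over 50% in size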
BRCA1 expr up: BRCA1 expression activation; MCF7-BRCA1-FFLuc reporter, luminescence, 48 h; response scale: scaled: vehicle 0%, 10 µM genistein 100%; Potency, µM (doses to about 46.1 µM), hits mostly activators; actives 1.1% (n = 380,000); AID 624202; note: nearly all actives have a fitted effect of over 80% in size
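48 h compound treatment of MCF7-BRCA1-FFLuc cells (phenol-red free MEM, 37 °C), then 15 min with luciferase substrate and luminescence imaging.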
ELG1 repair inh: ELG1-dependent DNA repair inhibition; HEK293T ELG1-luciferase reporter, luminescence, 16 h; DNA damage induced by 5-fluorouridine; Potency, µM (titrated, usually from 46.1 µM), most hits filed as inhibitors; actives 2.3% (n = 330,000); AID 504467; note: nearly all actives have a fitted effect of over 55% in size
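HEK293T cells expressing luciferase-tagged ELG1 (2,000/well) received 5-Fluorouridine plus compound or DMSO for 16 hr at 37 °C. Luciferase was read by ONE-Glo luminescence after 30 min at room temperature.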
p53 reactivator: restores transcriptional activity of mutant p53; H1299 p53-A138V BP100-luciferase reporter, luminescence, 24 h; actives 0.063% (n = 320,000); Potency, µM (doses to about 92.2 µM), usual class: activators; note: nearly all actives have a fitted effect of over 45% in size
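H1299 (p53-null), stable ts p53-A138V + BP100-Luc; 1000 cells/well, Opti-MEM/10% FBS; cpd 4 pt, 1:5; 24 h, 37 deg C, 5% CO2; detection reagent 10 min RT; luminescence.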
Giardia killer: kills Giardia lamblia; activity change, % at 7.66 µM, hits read low; actives 0.15% (n = 340,000); Giardia lamblia trophozoite viability; AID 540267; in the data active = activity change below about -80%; inconclusive = between about -30% and that limit;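 note: parasites exposed to compound for two days anaerobically before the ATP read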
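Giardia lamblia trophozoites (100 cells/well) were incubated with compounds for 48 h at 37 deg C under anaerobic conditions. Viability was read as ATP content by one-step luminescence after 15-30 min at room temperature.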
RORgamma inh: blocks mouse ROR gamma transcriptional activity | Potency, µM (top dose mostly 53.6 µM), actives largely listed as inhibitors | P51450 | Drosophila S2 Gal4-RORgamma UAS-luciferase reporter, 20 h | AID 2551 | actives 5.4% (n = 310,000); note: nearly all actives have a fitted effect of over 60% in size
Target sequence (P51450 whole entry, looked up, the tested form may be a part): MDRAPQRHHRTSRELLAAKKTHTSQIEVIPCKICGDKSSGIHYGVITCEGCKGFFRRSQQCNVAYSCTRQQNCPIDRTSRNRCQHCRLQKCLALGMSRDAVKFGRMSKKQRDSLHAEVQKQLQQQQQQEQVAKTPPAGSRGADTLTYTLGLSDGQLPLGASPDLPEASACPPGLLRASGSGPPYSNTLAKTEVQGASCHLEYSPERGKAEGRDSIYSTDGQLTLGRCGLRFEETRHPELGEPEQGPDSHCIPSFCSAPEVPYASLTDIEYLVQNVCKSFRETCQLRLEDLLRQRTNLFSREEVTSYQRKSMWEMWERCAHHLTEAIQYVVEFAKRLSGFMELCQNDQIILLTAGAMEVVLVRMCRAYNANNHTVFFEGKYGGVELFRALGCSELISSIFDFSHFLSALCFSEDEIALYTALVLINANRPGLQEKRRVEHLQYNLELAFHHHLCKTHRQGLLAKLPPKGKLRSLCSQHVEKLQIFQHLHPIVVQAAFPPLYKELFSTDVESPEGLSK
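Compounds are pin-transferred onto Drosophila Schneider cells expressing a copper-inducible Gal4–ROR gamma transactivation domain fusion. After 1 hr, copper sulfate is added to 700 uM final; luciferase is read 20 hr later.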
Large screens that a line does not name were inactive; ! = not active in a repeat. This is a sample that favours compounds with a hit; in the whole collection about 7.6% have one here. Unless noted, calls come from the whole dose curve; as a rule, active = well fitted curve in the direction sought with a large enough effect; inconclusive = small, poorly fitted or top-dose-only effect, or another doubt; inactive = no such curve, though single readings can be large; an effect the other way counts as inactive or inconclusive.

CC(=O)n1cc(/C=N/NC(N)=S)c2ccccc21	VP16 counter inconclusive, RORgamma inh 4.5µM
NC(=O)NCC(=O)N1CCN(S(=O)(=O)c2ccc(Cl)s2)CC1	none (no result: VP16 counter, RORgamma inh)
Cc1cc(C)cc(NC(=O)Nc2cccnc2)c1	none
COc1ccccc1NS(=O)(=O)c1cc(NC(=O)c2cccnc2)ccc1N1CCCCC1	ELG1 repair inh 18.3µM (no result: VP16 counter, RORgamma inh)
CC1OC1c1ccc(-c2ccc(C3OC3C)cc2)cc1 (centres undefined)	BRCA1 expr up 5µM (no result: VP16 counter, ELG1 repair inh, p53 reactivator, RORgamma inh)
Cc1ccc(NC(=O)C2(S(=O)(=O)c3ccc(Cl)cc3)CC2)c(Br)c1	none
O=C(NCC1CCCO1)Nc1ccc(Cl)cc1 (centres undefined)	BRCA1 expr up 10µM (no result: ELG1 repair inh, p53 reactivator)
CCN(CC(=O)Nc1ccc2c(c1)OCO2)Cc1nc2ccccc2c(=O)[nH]1	VP16 counter 7.08µM, ELG1 repair inh inconclusive, RORgamma inh 2.51µM
CCCCNC(=S)N/N=C/c1ccc(OCC(=O)Nc2c(C)cc(C)cc2C)c(OC)c1	VP16 counter 5µM, RORgamma inh inconclusive
COCc1cc(C)nc2sc(C(=O)Nc3ccc(OC)cc3)c(N)c12	VP16 counter inconclusive, ELG1 repair inh inconclusive, RORgamma inh inconclusive (no result: p53 reactivator)
CCCC(=O)NC(c1ccc(C(C)C)cc1)c1ccc2cccnc2c1O (centres undefined)	VP16 counter 2.82µM, RORgamma inh 2.24µM (no result: p53 reactivator)
COc1ccc(/C=N/NC(=O)c2ccco2)cc1OCc1ccccc1	none
Cc1nn(-c2ccccc2)cc1/C=N/NC(=O)c1cccs1	VP16 counter inconclusive, RORgamma inh inconclusive
Cc1cc(C)nc(/N=C2/NC(=O)CS2)n1	none
CC(=O)O/N=C/c1c(N2CCOCC2)n(C)c2ccccc12	VP16 counter 11µM, ELG1 repair inh inconclusive, RORgamma inh 6.3µM
O=C(NCCC1CCCC1)c1cccs1	BRCA1 expr up 11.2µM, RORgamma inh inconclusive (no result: p53 reactivator)
COCc1nnc(NC(=O)c2ccc(NC(=O)C(C)C)cc2)s1	Giardia killer inconclusive
CCOC(=O)c1c(NC(=O)CCN2CCOCC2)sc(C)c1-c1ccccc1	ELG1 repair inh 21µM
COc1ccc(NS(=O)(=O)c2csc(C(=O)Nc3ccccc3)c2)cc1	VP16 counter 20µM, ELG1 repair inh inconclusive, RORgamma inh 12.6µM
COc1ccc(C)cc1-n1c(-c2ccncc2)n[nH]c1=S	none
Cc1cnc(NC(=O)CSc2nnc(-c3ccccc3)o2)s1	BRCA1 expr up 3.98µM, ELG1 repair inh inconclusive, p53 reactivator inconclusive, Giardia killer inconclusive
CN(C)CC(C)(C)CNC(=S)NCc1ccc2c(c1)OCO2	none
Fc1ccc2[nH]c3c(N4CCN(c5ccccc5)CC4)ncnc3c2c1	ELG1 repair inh 7.3µM (no result: VP16 counter)
O=C(CCCCCn1c(=S)[nH]c2cc3c(cc2c1=O)OCO3)N1CCN(Cc2ccccc2)CC1	p53 reactivator inconclusive (no result: VP16 counter)
Cc1occc1C(=O)N/N=C/c1ccc(N(C)C)cc1	VP16 counter inconclusive, ELG1 repair inh inconclusive, RORgamma inh 10µM
COc1ccc(Br)cc1/C=N/NC(=O)c1nc(-c2ccccc2)n2c1CCCCC2	ELG1 repair inh 20.6µM
COc1ccc(-c2c(C)nn3c(N4CCN(c5ccccc5)CC4)cc(C)nc23)cc1OC	none (no result: VP16 counter, ELG1 repair inh, p53 reactivator, Giardia killer, RORgamma inh)
Cc1cc(C)c(-c2c(O)c3c(n(C)c2=O)CC(C)(C)CC3=O)c(C)c1	none
Cc1cccc(-n2c(-c3csc4ccccc34)n[nH]c2=S)c1	RORgamma inh 2µM
Cc1cccc(N2CCN(C(=O)CCS(=O)(=O)c3ccc4c(c3)NC(=O)CO4)CC2)c1C	none
CSCc1cc(N(C)C)nc(SCc2ccc(Cl)c(Cl)c2)n1	VP16 counter inconclusive, RORgamma inh 11µM
Cc1ccc(Nc2cc(C)nc(NCc3ccccc3)n2)cc1	VP16 counter inconclusive, RORgamma inh inconclusive
CC1=C(/C=C/C(C)=C/C=C/C(C)=C/C(=O)O)C(C)(C)CCC1	RORgamma inh 5.01µM!
Cc1nc2ccccc2n1CC(=O)NC(C)C1CC2CCC1C2 (centres undefined)	VP16 counter inconclusive, ELG1 repair inh 5.2µM, RORgamma inh inconclusive
CCOc1ccccc1Nc1nc(-c2sc(NC(=O)c3ccc([N+](=O)[O-])cc3)nc2C)cs1	VP16 counter inconclusive, RORgamma inh 6.3µM (no result: BRCA1 expr up, Giardia killer)
Cc1ccc(C(=O)NC(=S)N(C)Cc2ccccc2)cc1	none (no result: VP16 counter, ELG1 repair inh, p53 reactivator, RORgamma inh)
Cc1cccc(/C(N)=N/OC(=O)CCc2ccccc2)c1	BRCA1 expr up 12.6µM, ELG1 repair inh inconclusive
Cc1cc(-n2nnc3ccccc32)nc2ccccc12	ELG1 repair inh inconclusive, p53 reactivator inconclusive
Cc1ccc(O)c(N)c1	VP16 counter inconclusive, ELG1 repair inh inconclusive, p53 reactivator inconclusive, RORgamma inh inconclusive
O=C(CCc1ccccc1)Nc1nnc(-c2ccc3c(c2)CCCC3)o1	VP16 counter inconclusive, BRCA1 expr up inconclusive, ELG1 repair inh inconclusive, RORgamma inh 14µM
N#Cc1c2ccc([N+](=O)[O-])cc2[n+]([O-])n1-c1ccccc1	ELG1 repair inh 10µM (no result: VP16 counter, BRCA1 expr up, Giardia killer, RORgamma inh)
COC(=O)C1=C(c2ccc(OC)cc2)OC(=O)C1(C)C	none (no result: p53 reactivator)
NC(=O)C1CCN(C(=O)CNC(=O)c2ccccc2)CC1	none
COc1ccc(C2=NCN(c3ccc(C)cc3)C(=S)N2)cc1	VP16 counter 2.8µM, BRCA1 expr up 4µM, ELG1 repair inh inconclusive
O=C(c1cnn2ccccc12)N1CCCc2ccccc21	none
O=C(NCC(c1cccnc1)N1CCN(c2ccccc2F)CC1)OCc1ccccc1 (centres undefined)	ELG1 repair inh 23.1µM
Nc1c(C(=O)Nc2ccccc2)sc2nc(N3CCOCC3)c3c(c12)CCCC3	BRCA1 expr up 13µM (no result: VP16 counter, ELG1 repair inh, p53 reactivator, Giardia killer, RORgamma inh)
Cc1cc(C)n(-c2nc3ccccc3c(=O)n2OCC(=O)N(C)C)n1	none
COc1ccc(/C=N/n2c(-c3cc(C)[nH]n3)n[nH]c2=S)cc1OC	none
COc1cccc(CN(CC(=O)NCc2ccccc2)S(=O)(=O)CCl)c1	none (no result: VP16 counter, RORgamma inh)
